The list is not random: actives were taken first. Their share in the collection is about 3.7%.
DRD3 agonist – D3 dopamine receptor (human) agonism. AID 652048. max activation, %. 410,000 compounds, 0.58% hits. D3R DiscoveRx beta-arrestin cells, luminescence, 90 min; in the data active = max activation above about 30%; note: 0% is about no effect
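Agonist mode: compounds and dopamine controls were applied to plated cells for 90 min at 37 degrees C after an overnight attachment at 1500 cells/well. Luminescent read-out followed 30 - 60 minutes at room temperature with DiscoveRx detection reagent.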
RGS4 inhibitor – blocks human RGS4-accelerated GTP hydrolysis; P49798; Transcreener GDP fluorescence polarization, RGS4-accelerated GTP hydrolysis; Potency, µM (doses to about 114 µM), for the others: at the top dose activity change, negative = inhibition, most hits filed as inhibitors; 390,000 compounds, 0.039% hits; note: potency is the fitted concentration of half-maximal effect; % is set by controls: 0 for no effect and ±100 for the full control effect; nearly all actives have a fitted effect of over 75% in size
Target sequence (P49798 whole entry, looked up): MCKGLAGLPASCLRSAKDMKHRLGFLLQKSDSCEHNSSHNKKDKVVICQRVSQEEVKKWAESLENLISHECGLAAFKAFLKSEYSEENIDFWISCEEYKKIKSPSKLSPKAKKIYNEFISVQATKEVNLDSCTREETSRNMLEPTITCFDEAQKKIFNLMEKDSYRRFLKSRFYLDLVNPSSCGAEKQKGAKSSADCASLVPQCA
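MLSMR compounds (23 nl, pin-transferred) preincubated 10 min at room temperature with a 500nM (2x) first reagent, then RGS4 at 900nM (2x) plus Transcreener GDP mix added; fluorescence polarization (620/688 nm) read before and after 90 min at 30 °C.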
PTHR1 agonist – agonists of human PTHR1 parathyroid hormone receptor; HEK293 GP2 PTHR1 cells, GloSensor cAMP luminescence, 1 h; Q03431; 410,000 compounds, 0.075% hits; Potency, µM (highest dose often 115 µM), for inactives: at the top dose activation, actives largely listed as activators; note: potency is the fitted concentration of half-maximal effect; nearly all actives have a fitted effect of over 55% in size
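HEK-293-derived GP2 cells expressing PTHR1 and a GloSensor cAMP reporter, 3,000/well, plated overnight, given luciferin plus IBMX (each 0.5 mM as added) for 1 h at 37 °C, then compound for 1 h at 37 °C. Luminescence was read after 15 min at room temperature.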
BRCA1 expr up – activators of BRCA1 expression; MCF7-BRCA1-FFLuc reporter, luminescence, 48 h; response scale: scaled: vehicle 0%, 10 µM genistein 100%; Potency, µM (doses to about 46.1 µM), for inactives: top-dose activation, usual class: activators; 380,000 compounds, 1.1% hits; note: potency is the fitted concentration of half-maximal effect; nearly all actives have a fitted effect of over 80% in size
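Activators of BRCA1 expression were detected as increased firefly luciferase luminescence in engineered MCF7 cells after 48 h compound incubation. Signals were scaled to genistein 10 microM as full activation.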
B2AR arrestin – agonists driving beta-arrestin recruitment to human beta2-adrenergic receptor; P07550; beta-arrestin recruitment to beta2AR, cell-based reporter; 330,000 compounds, 0.02% hits; Potency, µM (top dose mostly 46.1 µM), without a hit: top-dose activation, hits mostly activators;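 note: potency is the fitted concentration of half-maximal effect; 0% = DMSO controls and full agonism = EC100 isoproterenol or metaproterenol; nearly all actives have a fitted effect of over 65% in size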
Target sequence (P07550 whole entry, looked up): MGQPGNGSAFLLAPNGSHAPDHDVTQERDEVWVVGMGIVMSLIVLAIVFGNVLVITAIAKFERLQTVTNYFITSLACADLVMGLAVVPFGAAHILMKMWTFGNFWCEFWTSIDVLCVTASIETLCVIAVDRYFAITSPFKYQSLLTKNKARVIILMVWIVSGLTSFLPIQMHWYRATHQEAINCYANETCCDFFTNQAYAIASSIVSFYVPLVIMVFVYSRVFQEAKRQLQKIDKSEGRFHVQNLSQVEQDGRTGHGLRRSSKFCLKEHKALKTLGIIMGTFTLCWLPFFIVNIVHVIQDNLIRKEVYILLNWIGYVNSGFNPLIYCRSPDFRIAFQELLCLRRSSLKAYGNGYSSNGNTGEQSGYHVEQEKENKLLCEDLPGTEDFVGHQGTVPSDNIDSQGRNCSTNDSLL
DRD3 antagonist – D3 dopamine receptor (human) antagonism | AID 652054 | max response, negative = inhibition, % | 360,000 compounds, 2.5% hits | D3R cells, DiscoveRx beta-arrestin luminescence, antagonist mode; hits give low values; in the data active = max response below about -50%; inconclusive = no clear call, values can overlap the other calls; note: % is set by controls: 0 for no effect and ±100 for the full control effect
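Cells plated overnight at 1500 cells/well, then exposed to library compounds with dopamine controls for 90 minutes at 37 degrees C. DiscoveRx reagent added for 30–60 minutes at room temperature; luminescence read, quantitative HTS format.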
Numbers without * were called inactive; [ ] = another dose, or the depositor's remark. Unless noted, calls come from the whole dose curve; as a rule, active = well fitted curve in the direction sought with a large enough effect; inconclusive = small, poorly fitted or top-dose-only effect, or another doubt; inactive = no such curve, though single readings can be large; an effect the other way counts as inactive or inconclusive.

COc1ccc(Br)cc1/C=C/C(=O)Nc1ccc(C)cc1 was read as DRD3 agonist -32, RGS4 inhibitor -4%, PTHR1 agonist -22%, BRCA1 expr up -67%, B2AR arrestin -2% and DRD3 antagonist -75*.
Cc1c(NC(=O)c2ccc(C(C)(C)C)cc2)cccc1[N+](=O)[O-] was read as DRD3 agonist -8, RGS4 inhibitor 14%, PTHR1 agonist -40%, BRCA1 expr up 7.9µM*, B2AR arrestin 0% and DRD3 antagonist -23.
For O=Cc1ccc2ccc3cccnc3c2n1 the results were DRD3 agonist -17, RGS4 inhibitor -14%, PTHR1 agonist inactive, BRCA1 expr up -59%, B2AR arrestin 0% and DRD3 antagonist -14.
For CCOc1ccccc1NC(=O)C(CC(C)C)NS(=O)(=O)c1ccc2c(c1)oc(=O)n2C (stereo unspecified) the results were DRD3 agonist -16, RGS4 inhibitor 1% and PTHR1 agonist inactive.
For CCCCn1nc(NC(=O)CCC)c2cc3cc(OC)ccc3nc21 the results were DRD3 agonist 8, RGS4 inhibitor 0%, PTHR1 agonist inactive, BRCA1 expr up 13µM*, B2AR arrestin 0% and DRD3 antagonist 6.
`CC(CCC(C)C(C)(C)C)[C@@H]1CC[C@H]2C3C[C@H](OS(O)(=S)=S)[C@H]4C[C@H](OS(O)(=S)=S)[C@@H](OS(O)(=S)=S)C[C@]4(C)[C@H]3CC[C@]12C` (stereo partly specified) (tested in a mixture with another compound) gave DRD3 agonist -10, RGS4 inhibitor -131%, PTHR1 agonist -24%, BRCA1 expr up -15%, B2AR arrestin -1% and DRD3 antagonist -83*.
For Cc1cc(C)cc(-n2ccn(CC(=O)Nc3cc(C)ccc3C)c(=O)c2=O)c1 the results were DRD3 agonist -14, RGS4 inhibitor 17% and PTHR1 agonist inactive.
For Cc1cccn2c(=O)nc(SCC(=O)N3CCC(Cc4ccccc4)CC3)nc12 the results were DRD3 agonist -35, RGS4 inhibitor -12%, PTHR1 agonist -22%, BRCA1 expr up 11%, B2AR arrestin 0% and DRD3 antagonist -59*.
For Cc1cccc(OCCNc2cc(N3CCN(C)CC3)ccc2[N+](=O)[O-])c1 the results were DRD3 agonist -50, RGS4 inhibitor -19%, PTHR1 agonist inactive, BRCA1 expr up -48%, B2AR arrestin 0% and DRD3 antagonist -65*.
For Cn1nccc1NC(=O)CSCC(=O)O the results were DRD3 agonist 7, RGS4 inhibitor -7%, PTHR1 agonist -9%, BRCA1 expr up 17%, B2AR arrestin -1% and DRD3 antagonist 7.
Screening Cc1ccc(NC(=O)CS(=O)(=O)c2nc(-c3ccc(C)cc3)cn2-c2ccc(C)cc2)cc1 returned DRD3 agonist -13, RGS4 inhibitor -12% and PTHR1 agonist -29%.
`CCOc1ccc(NC(=O)Cc2ccc(S(=O)(=O)N3CCCCC3)cc2)cc1OCC` gave DRD3 agonist -2, RGS4 inhibitor -18%, PTHR1 agonist -92%, BRCA1 expr up -24%, B2AR arrestin -1% and DRD3 antagonist 33.
Screening CCOC(=O)c1c(NC(=O)COc2ncnc3sccc23)sc2c1CCC2 returned DRD3 agonist 35*, RGS4 inhibitor -7%, PTHR1 agonist inactive, BRCA1 expr up -19%, B2AR arrestin 0% and DRD3 antagonist 20.
For CC(C)NC(=S)N/N=C/c1ccccc1[N+](=O)[O-] the results were DRD3 agonist 1, RGS4 inhibitor 12%, PTHR1 agonist inactive, BRCA1 expr up -3%, B2AR arrestin 1% and DRD3 antagonist -5.
For CC1(C(=O)NS(=O)(=O)c2cccc(Cl)c2)CCN1C(=O)Cc1ccc(Cl)cc1Cl (stereo unspecified) the results were DRD3 agonist -26, PTHR1 agonist -16%, BRCA1 expr up -8% and DRD3 antagonist -83*.
O=C(CNCc1ccc(Cl)cc1)Nc1ccc(C(=O)N2CCCCCC2)cc1 was read as DRD3 agonist -21, RGS4 inhibitor 8%, PTHR1 agonist -19%, BRCA1 expr up -12%, B2AR arrestin 0% and DRD3 antagonist -65*.
Screening Cc1cc(C)n(-c2nc3ccccc3nc2Nc2cc(C(=O)O)ccc2C)n1 returned DRD3 agonist 5, RGS4 inhibitor 12% and PTHR1 agonist inconclusive.
Screening O=C(COC(=O)/C=C/c1ccc(F)cc1)NC1CCS(=O)(=O)C1 (stereo unspecified) returned DRD3 agonist -3, RGS4 inhibitor 10%, PTHR1 agonist inactive, BRCA1 expr up -9%, B2AR arrestin 0% and DRD3 antagonist inconclusive.
Screening COc1ccc([C@H]2CC(=O)C=C(c3ccc(C)c(F)c3)C2)cc1 returned DRD3 agonist -2, RGS4 inhibitor 6%, PTHR1 agonist -6%, BRCA1 expr up 17%, B2AR arrestin -1% and DRD3 antagonist inconclusive.
`Cc1cc(/C=N/NC(=O)c2ccc(O)cc2)c(C)n1C1CC1` gave DRD3 agonist -3, RGS4 inhibitor inconclusive, PTHR1 agonist -19%, BRCA1 expr up 16%, B2AR arrestin 0% and DRD3 antagonist -54*.
`Cn1c(-c2ccc(Cl)cc2)cnc1N` gave DRD3 agonist -2, RGS4 inhibitor 23%, PTHR1 agonist inactive, BRCA1 expr up 7%[1.84 µM], B2AR arrestin 0% and DRD3 antagonist -28.
For COC(=O)c1cc(NCc2c(F)cccc2Cl)ccc1N1CCOCC1 the results were DRD3 agonist -9, RGS4 inhibitor -12%, PTHR1 agonist 2.5µM*, BRCA1 expr up -49%, B2AR arrestin 0% and DRD3 antagonist -11.
For COc1ccccc1CCNC(=O)c1nc(-c2cccs2)no1 the results were DRD3 agonist -2, RGS4 inhibitor 5%, PTHR1 agonist -24%, BRCA1 expr up 4µM*, B2AR arrestin 0% and DRD3 antagonist 2.
CC(C)C[C@H]1CNC(=O)C(=O)N1CC1CCN(CC2CCC(C(C)(C)C)CC2)CC1 (stereo partly specified) was read as DRD3 agonist -35, RGS4 inhibitor 8%, PTHR1 agonist inactive, BRCA1 expr up -3% and DRD3 antagonist -57*.
For O=C(Nc1ccon1)c1cc2c(s1)CCCC2 the results were DRD3 agonist -7, RGS4 inhibitor 0%, PTHR1 agonist -37%, BRCA1 expr up inconclusive, B2AR arrestin -1% and DRD3 antagonist -9.
FC(F)(F)c1cccc(NC(=S)N2CCN(c3ccccn3)CC2)c1 was read as DRD3 agonist 6, RGS4 inhibitor -10%, PTHR1 agonist -28%, BRCA1 expr up -8%, B2AR arrestin 1% and DRD3 antagonist -106*.
`CC(=O)N1c2ccc(S(=O)(=O)N3CCC(C(=O)NC4CCC(C)CC4)CC3)cc2CC1C` (stereo unspecified) gave DRD3 agonist 30*, RGS4 inhibitor 15%, PTHR1 agonist -1%, BRCA1 expr up -3%, B2AR arrestin 5% and DRD3 antagonist 2.
